What all share (type): functional
For experiment [1], the system named is Plasmodium falciparum. In words: GSK_TCMDC: Inhibition of Plasmodium falciparum 3D7 in whole red blood cells, using parasite LDH activity as an index of growth. Test compounds present at 2uM.
The test system of experiment [2] is Plasmodium falciparum. In words: GSK_TCMDC: Inhibition of Plasmodium falciparum Dd2 in whole red blood cells, using parasite LDH activity as an index of growth. Test compounds present at 2uM.
In experiment [3] the test system is HepG2. The experiment is described as follows: GSK_TCMDC: Percent inhibition of human HepG2 cell line. Test compounds present at 10uM.

On to `O=C(NCCc1ccc(Cl)c(Cl)c1)C1CCCN(C(=O)c2ccc(O)c(-c3ccc(Cl)c(Cl)c3)c2)C1` (stereo not drawn), for which the Inhibition – broadly, the drop in the measured response relative to a control, in per cent – in experiment [1] stood at 96%; in experiment [2], 65%; in experiment [3] it was 0%.
As to `Cc1cc(-c2ccc3c(c2)CCN(CCC2CCC(NC(=O)/C=C/c4cccc(F)c4)CC2)CC3)on1.Cl` (stereo not drawn), the Inhibition in experiment [1] came to 95%; in experiment [2], 19%; in experiment [3], 23%.
Taken in the same sequence, the figures for `CC(=O)Nc1ccc(OCCCCN(Cc2ccccc2C(F)(F)F)c2ccc(C#N)c(C(F)(F)F)c2)cc1` were 80%, 47% and 0%.
Taken in the same sequence, the figures for `Cc1ccc2nc(C)n(C3CCN(C(=O)Cc4ccc(F)c(F)c4)CC3)c2c1` were 100%, 100% and 4%.
For `O=C(c1cc(C(=O)NC2CCCCC2)c(=O)n(C2CCCCC2)c1)c1cc(F)ccc1O`, the Inhibition amounted to 99% in experiment [1], 98% in experiment [2] and 22% in experiment [3].
Taken in the same sequence, the figures for `Cc1cc(C)c(O)c(-c2cc(C(=O)Nc3ccc(S(=O)(=O)N4CC(C)OC(C)C4)cc3)[nH]n2)c1` (stereo not drawn) were 95%, 16% and 31%.
Taken in the same sequence, the figures for `COc1ccc(Nc2ncc3c(-c4cccc(NC(=O)Cc5cccnc5)c4)c[nH]c3n2)cc1OC` were 98%, 85% and 27%.
Taken in the same sequence, the figures for `CC1(C)N=C(N)N=C(N)C1c1ccc(Cl)c(Cl)c1.Cl` (stereo not drawn) were 95%, 0% and 47%.
For the compound `COc1cc2nc(NCCn3ccnc3C)nc(NCCc3ccccc3)c2cc1OC`, the values for the Inhibition in experiment [1], in experiment [2] and in experiment [3] were 99%, 0% and 21%, respectively.
Taken in the same sequence, the figures for `Cl.NC(=O)c1cccc(Nc2nccc(Nc3ccc4[nH]c(-c5ccccc5)cc4c3)n2)c1` were 100%, 98% and 28%.
Taken in the same sequence, the figures for `FC(F)(F)c1ccc2[nH]ccc(=NN=Cc3cccnc3)c2c1` were 100%, 40% and 0%.
Taken in the same sequence, the figures for `CCOc1cc(NCCSCc2nc[nH]c2C)nc2ccccc12` were 92%, 10% and 4%.
On to `O=C(NC1CCCCN(Cc2ccccc2O)C1)c1cc(F)cc(F)c1.O=C(O)C(F)(F)F` (stereo not drawn), for which the Inhibition is recorded as 89% in experiment [1], 52% in experiment [2] and 7% in experiment [3].
Taken in the same sequence, the figures for `Cc1[nH]c(C)c(-c2ccc(-c3ccc(F)cc3)nc2)c(=O)c1Br` were 97%, 96% and 15%.
With `Br.CCCCc1ccc(CCNCCCCCCNCCc2ccc(O)c(O)c2)cc1`, the Inhibition in experiment [1] worked out at 100%; in experiment [2] it was 0%; in experiment [3] it was 45%.
Taken in the same sequence, the figures for `COc1ccc(Cl)cc1N1CCN(CCCNC(=O)c2ccc(-c3nc4cc(Cl)c(C)cc4[nH]3)s2)CC1` were 100%, 97% and 0%.
Taken in the same sequence, the figures for `CCN(CC)Cc1cc(Nc2c3ccc(Cl)cc3nc3cccc(OC)c23)ccc1O.Cl` were 100%, 98% and 8%.
Taken in the same sequence, the figures for `COc1ccc(-c2cnc(N)c(-c3ccc(O)c(OC)c3)c2)cn1` were 97%, 98% and 23%.
As for `NC1CCN(c2nc(NCCCc3ccc(O)cc3)nc(NCc3ccccc3-c3ccccc3)n2)CC1.O=C(O)C(F)(F)F`, the Inhibition in experiment [1] is 100%; in experiment [2] it was 45%; in experiment [3] it was 11%.
As for `COc1ccc(CNC2CCN(C)CC2)cc1-c1ccc(S(=O)(=O)NCc2ccccc2)c(C)c1.O=C(O)C(F)(F)F`, the figures for the Inhibition in experiment [1], in experiment [2] and in experiment [3] were 100%, 98% and 81%, respectively.
Taken in the same sequence, the figures for `O=C(Nc1ccc([N+](=O)[O-])cc1Cl)c1cc2ccccc2cc1O` were 94%, 28% and 6%.
As to `O=C(Nc1ccc(Cl)c(Cl)c1)N1CCC(CNCc2cccc([N+](=O)[O-])c2)CC1.O=C(O)C(F)(F)F`, the figures for the Inhibition in experiment [1], in experiment [2] and in experiment [3] were 98%, 6% and 13%, respectively.
Taken in the same sequence, the figures for `COc1ccccc1C1CC(c2ccc(Br)cc2)=NN1C(=O)c1ccccc1` (stereo not drawn) were 85%, 59% and 12%.
Taken in the same sequence, the figures for `COc1ccc(CCCCN2C(=O)C(c3ccccc3)(c3ccccc3)N=C2N)cc1.O=C(O)C(F)(F)F` were 97%, 95% and 40%.
Taken in the same sequence, the figures for `CCc1cn(C)c2c(N3CCCC3=O)cc(C(=O)N[C@@H](Cc3ccccc3)[C@H](O)CNC3CCCCC3)cc12` were 97%, 98% and 8%.
On to `CCOC(=O)C1=C(C)NC2=C(C(=O)CC(C)(C)C2)C1c1ccc(Br)cc1` (stereo not drawn), for which the Inhibition in experiment [1] is given as 90%; in experiment [2] it was 66%; in experiment [3], 0%.
Taken in the same sequence, the figures for `O=C(O)C(F)(F)F.O=C(O)Cc1ccc(-c2c[nH]c3ncc(-c4cccc5ncccc45)cc23)cc1` were 95%, 0% and 7%.
Taken in the same sequence, the figures for `CCOc1cc(C(=O)NCc2ccc(Cl)c(Cl)c2)ccc1-c1nc2cc(Cl)ccc2[nH]1` were 97%, 4% and 10%.
Taken in the same sequence, the figures for `COc1cc2nc(SCCCC#N)n(C3CCCCCC3)c(=N)c2cc1OC` were 89%, 9% and 0%.
As for `O=C(NC1CCN(Cc2ccccc2)CC1)c1ccc(-c2nc3cc(Cl)c(F)cc3[nH]2)s1`, the Inhibition was 100% in experiment [1], 99% in experiment [2] and 28% in experiment [3].
Taken in the same sequence, the figures for `Cc1ccc2c(=O)n(C)c(=O)n(C)c2n1` were 98%, 0% and 15%.

Values taken from ChEMBL document CHEMBL1157539, “Thousands of chemical starting points for antimalarial lead identification” (Nature, 2010).
